Hits are enriched below; roughly 3.1% of the tested compounds scored in any of these assays.
PPC-1+TRAIL kill: PPC-1 cancer cell killing with TRAIL present | PPC-1 cells + TRAIL, ATPLite viability luminescence | cell killing (% activity), % at 4 µM or 5 µM | 220,000 tested, 0.41% active | AID 1443;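 active means cell killing above 50% in the first pass at 4 µM, then a duplicate retest at 5 µM averaging 50% or more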
TRAIL sens C8: caspase-8 TRAIL sensitization; NB7+C8 cells + TRAIL, ATPlite viability luminescence; inhibition (viability loss, TRAIL sensitization), % at 10 µM; 360,000 tested, 1% active;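 active means compounds causing at least 50% loss of cell viability in the single-dose screen, relative to plate controls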
HIF-2a inh: HIF-2a inhibition | AID 624352 | 786-0 RCC cells HIF-2a reporter, luciferase luminescence, overnight | inhibition, % at 18.8 µM | 360,000 tested, 0.72% active;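 active means inhibition of the luminescence signal of 40% or more relative to plate controls, in a single-dose primary screen at 18.75 µM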
Peg3 prom inh: Peg3 promoter activity inhibition; inhibition, % at 20 µM; HeLa PEG-Prom luciferase reporter, luminescence, overnight; 360,000 tested, 1.7% active;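 active means inhibition of at least 50% at 20 µM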
KKLEB tox: CF airway cell cytotoxicity counter-screen; KKLEB CF airway cells viability, ATPlite luminescence, overnight; stronger effect = lower value; cells stimulated with P. aeruginosa culture filtrate; activity change (cytotoxicity), % at 5 µM; 360,000 tested, 0.36% active; AID 602141;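 active means corrected activity change at or below -50% at 5 µM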
CF NFkB block: cystic fibrosis NF-kB activation inhibition | KKLEB NF-kB-GFP reporter, PAF-induced, GFP fluorescence overnight | inhibition, % at 5 µM | 360,000 tested, 0.86% active;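 active means at least 50% inhibition at 5 µM, scaled per plate between neutral and stimulator controls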;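 further: PAF is a Pseudomonas aeruginosa culture filtrate used as stimulus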
Numbers stand for hits; . = inactive; / = not tested or not shown; ! = not confirmed by another sample.

SMILES | PPC-1+TRAIL kill | TRAIL sens C8 | HIF-2a inh | Peg3 prom inh | KKLEB tox | CF NFkB block
OC[C@@H]1CN(CCc2ccccc2)C[C@H](n2cnc3c(NCc4ccc(F)cc4)ncnc32)O1 | / | . | . | . | . | .
CCN(CC)Cc1c(C(=O)N/N=C/c2cccc(OCc3cccc(Cl)c3)c2)nnn1-c1nonc1N | / | . | . | . | . | .
C[C@H]1O[C@H](C2CCCC2)CC2=C1C(=O)OC(C)(C)O2 | / | . | . | / | / | /
Cc1nc(C(=O)Nc2ccccc2Cl)cc2c1[nH]c1ccccc12 | . | . | . | 85 | . | .
CC12CCC(=O)C=C1CCC1C2C(O)CC2(C)C1CCC2(O)C(=O)COC(=O)COCC(=O)O (stereo not drawn) | / | . | . | . | . | 70
CCOc1ccc(NC(=O)c2ccco2)cc1 | . | 55.3 | . | . | . | .
CCN(CC)CCN(C(=O)c1ccc2c(c1)CCCC2)c1nc2c(C)cccc2s1 | / | . | . | . | . | .
CC1(Cc2ccc(Cl)cc2)C(=O)Nc2ccc(S(=O)(=O)NC3CCCCC3)cc21 (stereo not drawn) | / | . | . | . | . | .
CC(C)C[C@H]1CN([C@@H](CC(C)C)CN2CCCC2CN2C(=S)NC[C@@H]2Cc2ccc(O)cc2)C(=S)N1CC1CCCCC1 (stereo partly drawn) | / | . | . | 72 | . | .
COc1ccc(N(CCCN2C(=O)c3cccc4cccc(c34)C2=O)C(=O)c2cccnc2)cc1 | . | . | . | . | . | .
CC(NCCCOc1cccc2ccccc12)c1ccccc1 (stereo not drawn) | / | . | . | 94 | . | .
CC(C)(C)OC(=O)N1CCC(NC(=O)c2nc[nH]c2C(=O)NCC(=O)OCc2ccccc2)CC1 | / | . | . | 55.4 | . | .
N#Cc1cnn2c1nc(N1CCCCC1)c1ccccc12 | . | . | . | 51 | . | .
CCCCCCCC(=O)OCC(=O)[C@@]1(O)CC[C@H]2[C@@H]3CCC4=CC(=O)CC[C@]4(C)[C@H]3[C@@H](O)C[C@@]21C | . | . | . | . | . | 61
CCc1nnc(NC(=O)CCc2ccc(C)o2)s1 | . | . | . | . | . | .
Cc1cc(C)n(C(C[N+](=O)[O-])c2ccc(Cl)cc2)n1 (stereo not drawn) | . | . | . | 99.5 | . | .
Cc1cc(C)c(NC(=O)c2cccc3c2C(=O)N(C2CCCCC2)C3)c(C)c1 | / | . | . | 56 | . | .
Cc1ccc2c(c1)CCCN2S(=O)(=O)c1cccc(C(=O)Nc2ccccc2C(=O)O)c1 | / | . | . | . | . | .
O=C(NCC[C@H]1CC[C@H](NS(=O)(=O)c2ccccc2F)[C@@H](CO)O1)c1ccc(F)cc1 | / | . | . | / | / | /
N#CC(=C1C=CC(=NO)C(Cl)=C1)c1ccc(Cl)cc1 | / | . | . | . | . | 53.2
CC(C)(C)c1ccc(O)c(N=Cc2cc(Br)ccc2O)c1 | . | . | 51.9 | . | . | .
CCOC(=O)CSc1nc2cc(C)ccc2cc1C#N | . | 52.6 | . | . | . | .
Cc1ccnc(NC(=O)/C=C/c2ccccc2[N+](=O)[O-])c1 | . | / | / | / | / | /
NC(=O)C1=CC2C3C=CC2(O)C(=O)OC3O1 (stereo not drawn) | / | . | . | 102 | . | .
Nc1nc(N)c2cc(S(=O)(=O)c3ccc4ccccc4c3)ccc2n1 | / | 72 | . | . | . | .
SMILES | PPC-1+TRAIL kill | TRAIL sens C8 | HIF-2a inh | Peg3 prom inh | KKLEB tox | CF NFkB block
COc1cccc(NC(=O)CSc2nnc(-c3ccc(C)cc3)o2)c1 | 57.0 | . | . | . | . | .
Cc1ccccc1-n1c(SCC(=O)N/N=C/c2c(C)nn(-c3ccccc3)c2C)nc2ccccc2c1=O | . | . | . | 54 | . | .
O=C(CCCN1C(=O)/C(=C\c2cccs2)SC1=S)Nc1cc([N+](=O)[O-])ccc1O | / | . | . | . | . | 53.0
C[C@H](CO)N1C[C@H](C)[C@@H](CN(C)S(=O)(=O)c2ccccc2)Oc2c(NC(=O)CCC(F)(F)F)cccc2C1=O | / | . | . | . | . | .
CCCn1c2c(c(=N)c3c1CCC3)CCCC2 | . | . | . | . | . | .
CCOC(=O)N1CCC(NCCNC(=O)c2ccc(F)c(F)c2)CC1 | / | . | . | . | . | .
Cc1ccc(C(=O)/C=C/c2ccc(Br)cc2)o1 | . | . | . | . | . | .
COc1cccc(CNC(=O)[C@@H]2CCCN2C(=O)[C@@H]2CCCN2C(=O)c2cccc3ccccc23)c1 | / | . | . | / | / | /
O=C(NCC1CCCCC1)C1(CC2CC(c3ccc(Cl)cc3)=NO2)CCNCC1 (stereo not drawn) | / | . | . | 96.8 | . | .
Cc1ccccc1OCC(=O)OCC(=O)NC1CCCC1 | / | . | . | . | . | .
COc1ccc(S(=O)(=O)NC(C)c2ccc3c(c2)OCCO3)cc1 (stereo not drawn) | / | . | . | . | . | .
O=C(Nc1ccc2c(c1)OCO2)c1ccc(Cl)cc1Cl | / | 71.1 | . | . | . | .
OC1COCOC1C(O)C1OCOCC1O (stereo not drawn) | / | . | . | . | . | .
COC(=O)c1ccc(COc2ccccc2/C=C(\C#N)C(=O)Nc2ccccc2C)cc1 | . | . | . | . | . | .
CC1(C(=O)NS(=O)(=O)c2ccc(Cl)cc2)CCN1C(=O)C1(c2ccc(Cl)cc2)CCC1 (stereo not drawn) | / | . | . | . | . | .
COc1ccc(CC(=O)Nc2cc(S(=O)(=O)N3CCCC3)ccc2Cl)c(OC)c1 | / | . | . | . | . | .
COc1ccc(C)cc1NC(=O)CSc1ccc(-c2ccco2)nn1 | / | . | . | . | . | .
COc1cccc(NC(=O)c2ccc(-c3ccc([N+](=O)[O-])cc3)o2)c1 | / | . | . | . | . | .
CC(C)C[C@H](N)c1nnc(S(=O)(=O)Cc2ccc(F)cc2)o1 | . | . | . | 114 | . | 90
Cc1ccc(CN2CC(N3CCN(C)CC3)CS2(=O)=O)cc1 (stereo not drawn) | / | . | . | . | . | .
CCCOc1ccc(CC(=O)N/N=C\c2ccc(F)cc2)cc1 | / | . | . | . | . | .
CCN(CC)S(=O)(=O)c1ccc2c(c1)C(=NO)c1cc(S(=O)(=O)N(CC)CC)ccc1-2 | . | . | . | 51 | . | .
COc1ccc2c3c(n(C(=O)OC(C)(C)C)c2c1)C1CC=C(COC(C)=O)CN1CC3 (stereo not drawn) | / | . | . | / | / | /
O[C@@H]1CN(Cc2cccs2)[C@@H](c2ccccc2)C[C@H]1n1cc(-c2ccc(F)cc2)nn1 | / | . | . | . | . | .
CCOc1ccc(N=C(C)C2=C(O)c3ccccc3C2=O)cc1 | . | . | . | . | . | .
SMILES | PPC-1+TRAIL kill | TRAIL sens C8 | HIF-2a inh | Peg3 prom inh | KKLEB tox | CF NFkB block
O=C(O)CCC1(CCC(=O)O)CCCC(CCC(=O)O)(CCC(=O)O)C1=O | / | . | . | . | . | .
CCOC(=O)N=S(N)(=O)c1ccccc1 (stereo not drawn) | . | . | . | . | . | .
COC(=O)[C@@H]1Cc2c([nH]c3ccccc23)C(C)(C)N1C(=O)CCl | / | 96 | . | . | -62 | 74
COc1ccc(C(=O)C(CN2CCOCC2)c2ccccc2)cc1F (stereo not drawn) | . | . | . | 95 | . | .
c1ccc(C2C3=C(CCCC3)Nc3ncnn32)cc1 (stereo not drawn) | . | . | . | . | . | .
Cc1ccc2nsnc2c1NC(=O)Cc1ccc(Cl)cc1 | . | . | . | . | . | .
CSc1ccc(CN2CCC(CO)(Cc3ccc(Cl)cc3)CC2)cc1 | . | . | . | 73 | . | .
CC(=NNC(=S)N1CCN(c2ccccn2)CC1)c1nccs1 | / | . | . | . | . | 66
